Assay results taken from the supplement of paper PMC10849652.
About 7,900 targets were measured; listed, in parts, are those with a hit and a random draw of the rest. About 0.6% of all pairs of compound and target were hits.

Experiments:
Assay in all cases: log2 fold change, soluble protein after heating vs DMSO (PISA); higher = thermal stabilisation; K562 cells, 10 uM, 30 min; active = over 0.2 and 3.5 SD of the protein, either way, in both replicates (recomputed)
[1] = compound: NC(=O)Nc1cc(-c2cccc(F)c2)sc1C(=O)N[C@H]1CCCNC1
Outline: (§1)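 For each measurement, 10 μM compound was applied for 30 min to K562 cells at 2×10^6 cells/mL. Aliquots were heated for 3 min across 48°C-58°C, pooled, and extracted in PBS with 0.5% NP-40 at 4°C; the supernatant after 21,000xg for 90 min was soluble protein. This was quantified by TMTpro 16plex LC-MS/MS with channel sums equalised, and thermal stability was reported relative to control samples from duplicates, on a log2 fold-change scale.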

[2] = compound: NC(=O)c1cnc(N[C@@H]2CCCC[C@@H]2N)nc1Nc1cccc(-n2nccn2)c1
Outline: as §1

[3] = compound: NC1(c2ccc(-c3nc4ccn5c(=O)[nH]nc5c4cc3-c3ccccc3)cc2)CCC1
Outline: as §1

[4] = compound: NCC(=O)Nc1ccc(-n2nc(C(F)(F)F)cc2-c2ccc3c(ccc4ccccc43)c2)cc1
Outline: as §1

[5] = compound: Nc1ccccc1NC(=O)c1ccc(CNC(=O)OCc2cccnc2)cc1 [entinostat]
Outline: as §1

[6] = compound: O=C(CCCCCCC(=O)Nc1ccccc1)NO [vorinostat]
Outline: as §1

[7] = compound: O=C(CCCCCCNC(=O)c1cnc(N(c2ccccc2)c2ccccc2Cl)nc1)NO [citarinostat]
Outline: as §1

[8] = compound: O=C(O)c1ccc2c(c1)nc(Nc1cccc(Cl)c1)c1ccncc12 [silmitasertib]
Outline: as §1

[9] = compound: O=C1NC(=O)C(c2cnc3ccccn23)=C1c1cn2c3c(cc(F)cc13)CN(C(=O)N1CCCCC1)CC2
Outline: as §1

[10] = compound: c1cc(OCCN2CCCCC2)cc(-c2n[nH]c3ccc(-c4nnc[nH]4)cc23)c1
Outline: as §1

Measured: log2 fold change

RBBP6 (UniProt Q7Z6E9)
Chain of UniProt Q7Z6E9 (Q7Z6E9 whole entry, looked up): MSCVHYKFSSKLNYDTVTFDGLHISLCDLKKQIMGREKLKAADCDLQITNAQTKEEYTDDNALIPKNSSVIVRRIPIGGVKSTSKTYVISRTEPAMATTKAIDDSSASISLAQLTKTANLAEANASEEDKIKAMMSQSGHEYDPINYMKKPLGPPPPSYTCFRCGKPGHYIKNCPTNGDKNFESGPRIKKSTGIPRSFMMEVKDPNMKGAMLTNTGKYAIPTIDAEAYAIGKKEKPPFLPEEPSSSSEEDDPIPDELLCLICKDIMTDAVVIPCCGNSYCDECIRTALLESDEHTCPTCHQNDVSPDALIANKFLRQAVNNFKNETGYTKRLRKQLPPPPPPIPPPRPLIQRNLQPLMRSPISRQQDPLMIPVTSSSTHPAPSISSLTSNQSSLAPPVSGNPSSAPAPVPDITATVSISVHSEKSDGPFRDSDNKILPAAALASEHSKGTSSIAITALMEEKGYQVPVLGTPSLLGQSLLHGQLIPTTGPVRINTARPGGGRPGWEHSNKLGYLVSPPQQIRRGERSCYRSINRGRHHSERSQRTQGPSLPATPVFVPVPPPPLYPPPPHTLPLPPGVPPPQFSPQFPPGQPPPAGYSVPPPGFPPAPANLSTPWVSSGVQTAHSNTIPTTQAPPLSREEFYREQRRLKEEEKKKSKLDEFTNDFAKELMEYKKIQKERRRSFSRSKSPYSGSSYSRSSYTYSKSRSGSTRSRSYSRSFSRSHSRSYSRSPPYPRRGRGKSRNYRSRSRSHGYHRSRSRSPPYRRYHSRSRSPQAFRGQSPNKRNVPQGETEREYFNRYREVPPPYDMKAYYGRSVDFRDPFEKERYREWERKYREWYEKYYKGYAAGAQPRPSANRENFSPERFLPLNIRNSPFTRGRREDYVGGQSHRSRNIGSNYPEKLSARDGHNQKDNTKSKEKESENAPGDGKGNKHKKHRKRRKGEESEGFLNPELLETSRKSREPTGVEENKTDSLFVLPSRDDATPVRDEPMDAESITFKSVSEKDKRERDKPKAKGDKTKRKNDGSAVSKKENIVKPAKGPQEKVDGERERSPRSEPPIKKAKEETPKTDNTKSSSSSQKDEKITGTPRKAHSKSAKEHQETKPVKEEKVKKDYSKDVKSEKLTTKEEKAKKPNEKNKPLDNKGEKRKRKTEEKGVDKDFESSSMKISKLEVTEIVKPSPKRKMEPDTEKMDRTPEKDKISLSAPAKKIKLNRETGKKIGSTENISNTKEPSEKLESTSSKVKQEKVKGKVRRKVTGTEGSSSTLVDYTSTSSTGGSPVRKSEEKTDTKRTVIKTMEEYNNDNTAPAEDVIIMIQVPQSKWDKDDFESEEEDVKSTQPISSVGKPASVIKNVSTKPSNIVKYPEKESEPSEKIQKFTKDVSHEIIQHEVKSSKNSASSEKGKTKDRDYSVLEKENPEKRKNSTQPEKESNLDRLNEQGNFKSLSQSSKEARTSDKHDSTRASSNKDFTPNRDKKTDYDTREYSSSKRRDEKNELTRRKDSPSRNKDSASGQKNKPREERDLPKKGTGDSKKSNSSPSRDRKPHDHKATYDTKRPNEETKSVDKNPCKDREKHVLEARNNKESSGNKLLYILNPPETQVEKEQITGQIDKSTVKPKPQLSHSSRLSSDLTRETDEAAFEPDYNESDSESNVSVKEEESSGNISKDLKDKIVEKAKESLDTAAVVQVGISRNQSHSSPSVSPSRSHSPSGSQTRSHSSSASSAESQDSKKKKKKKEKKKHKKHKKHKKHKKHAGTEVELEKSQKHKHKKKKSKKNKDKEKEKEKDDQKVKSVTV
inactive: [1] 0.028 | [2] -0.107 | [3] 0.089 | [4] -0.017 | [5] -0.011 | [6] 0.081 | [7] 0.099 | [8] 0.207 | [9] 0.112 | [10] -0.013

RPL31 (UniProt P62899)
inactive: [1] 0.042 | [2] 0.099 | [3] 0.26 | [4] 0.075 | [5] -0.079 | [6] -0.012 | [7] -0.09 | [8] 0.048 | [9] 0.104 | [10] -0.12

RPS13 (UniProt P62277)
inactive: [1] 0.058 | [2] 0.093 | [3] 0.246 | [4] 0.115 | [5] -0.062 | [6] 0.019 | [7] -0.121 | [8] -0.022 | [9] 0.091 | [10] -0.182

RNF2 (UniProt Q99496)
inactive: [1] -0.04 | [2] -0.023 | [3] -0.003 | [4] -0.051 | [5] 0.102 | [6] -0.048 | [7] 0.054 | [8] 0.003 | [9] -0.014 | [10] -0.102

RPS15 (UniProt P62841)
inactive: [1] 0.005 | [2] -0.13 | [3] 0.135 | [4] 0 | [5] -0.068 | [6] 0 | [7] -0.034 | [8] 0.02 | [9] 0.036 | [10] -0.144

RPS20 isoform 2 (UniProt P60866)
inactive: [1] -0.012 | [2] 0.056 | [3] 0.151 | [4] 0.037 | [5] -0.029 | [6] 0.012 | [7] -0.091 | [8] -0.006 | [9] 0.072 | [10] -0.1

RAB9A (UniProt P51151)
Chain of UniProt P51151 (P51151 whole entry, looked up): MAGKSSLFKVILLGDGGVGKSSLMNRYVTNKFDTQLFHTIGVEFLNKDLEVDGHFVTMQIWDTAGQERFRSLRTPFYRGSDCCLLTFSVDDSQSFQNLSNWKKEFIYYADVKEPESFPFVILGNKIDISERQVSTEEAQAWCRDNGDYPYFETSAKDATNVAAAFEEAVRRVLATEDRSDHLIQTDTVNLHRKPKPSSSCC
active: [3] -0.229
inactive: [1] 0.014 | [2] -0.026 | [4] -0.022 | [5] 0 | [6] 0.035 | [7] 0.039 | [8] -0.028 | [9] -0.032 | [10] -0.018

RNASET2 (UniProt O00584)
active: [3] -0.285
inactive: [1] -0.082 | [2] -0.114 | [4] -0.033 | [5] -0.012 | [6] -0.04 | [7] 0.074 | [8] -0.018 | [9] -0.048 | [10] -0.102

RAVER1 (UniProt E9PAU2)
inactive: [1] -0.063 | [2] -0.35 | [3] -0.1 | [4] -0.32 | [5] 0.211 | [6] 0.207 | [7] 0.166 | [8] -0.022 | [9] -0.244 | [10] -0.088

RABGAP1L isoform 3 (UniProt Q5R372)
inactive: [1] -0.012 | [2] -0.012 | [3] -0.05 | [4] 0.036 | [5] 0.016 | [6] 0.025 | [7] 0.06 | [8] 0.019 | [9] 0.073 | [10] -0.011

RBM8A (UniProt Q9Y5S9)
inactive: [1] -0.044 | [2] 0.075 | [3] -0.045 | [4] -0.068 | [5] 0.037 | [6] -0.025 | [7] 0.03 | [8] 0.011 | [9] -0.019 | [10] -0.076

REL (UniProt Q04864)
inactive: [1] -0.053 | [2] -0.131 | [3] -0.108 | [4] 0.028 | [5] -0.007 | [6] -0.122 | [7] 0.053 | [8] 0.053 | [9] -0.054 | [10] -0.09

RPS16 (UniProt P62249)
inactive: [1] 0.086 | [2] 0.08 | [3] 0.182 | [4] 0.043 | [5] -0.043 | [6] 0.017 | [7] -0.044 | [8] -0.097 | [9] 0.093 | [10] -0.119

SCAF8 isoform 2 (UniProt Q9UPN6)
Chain of UniProt Q9UPN6 (Q9UPN6 whole entry, looked up): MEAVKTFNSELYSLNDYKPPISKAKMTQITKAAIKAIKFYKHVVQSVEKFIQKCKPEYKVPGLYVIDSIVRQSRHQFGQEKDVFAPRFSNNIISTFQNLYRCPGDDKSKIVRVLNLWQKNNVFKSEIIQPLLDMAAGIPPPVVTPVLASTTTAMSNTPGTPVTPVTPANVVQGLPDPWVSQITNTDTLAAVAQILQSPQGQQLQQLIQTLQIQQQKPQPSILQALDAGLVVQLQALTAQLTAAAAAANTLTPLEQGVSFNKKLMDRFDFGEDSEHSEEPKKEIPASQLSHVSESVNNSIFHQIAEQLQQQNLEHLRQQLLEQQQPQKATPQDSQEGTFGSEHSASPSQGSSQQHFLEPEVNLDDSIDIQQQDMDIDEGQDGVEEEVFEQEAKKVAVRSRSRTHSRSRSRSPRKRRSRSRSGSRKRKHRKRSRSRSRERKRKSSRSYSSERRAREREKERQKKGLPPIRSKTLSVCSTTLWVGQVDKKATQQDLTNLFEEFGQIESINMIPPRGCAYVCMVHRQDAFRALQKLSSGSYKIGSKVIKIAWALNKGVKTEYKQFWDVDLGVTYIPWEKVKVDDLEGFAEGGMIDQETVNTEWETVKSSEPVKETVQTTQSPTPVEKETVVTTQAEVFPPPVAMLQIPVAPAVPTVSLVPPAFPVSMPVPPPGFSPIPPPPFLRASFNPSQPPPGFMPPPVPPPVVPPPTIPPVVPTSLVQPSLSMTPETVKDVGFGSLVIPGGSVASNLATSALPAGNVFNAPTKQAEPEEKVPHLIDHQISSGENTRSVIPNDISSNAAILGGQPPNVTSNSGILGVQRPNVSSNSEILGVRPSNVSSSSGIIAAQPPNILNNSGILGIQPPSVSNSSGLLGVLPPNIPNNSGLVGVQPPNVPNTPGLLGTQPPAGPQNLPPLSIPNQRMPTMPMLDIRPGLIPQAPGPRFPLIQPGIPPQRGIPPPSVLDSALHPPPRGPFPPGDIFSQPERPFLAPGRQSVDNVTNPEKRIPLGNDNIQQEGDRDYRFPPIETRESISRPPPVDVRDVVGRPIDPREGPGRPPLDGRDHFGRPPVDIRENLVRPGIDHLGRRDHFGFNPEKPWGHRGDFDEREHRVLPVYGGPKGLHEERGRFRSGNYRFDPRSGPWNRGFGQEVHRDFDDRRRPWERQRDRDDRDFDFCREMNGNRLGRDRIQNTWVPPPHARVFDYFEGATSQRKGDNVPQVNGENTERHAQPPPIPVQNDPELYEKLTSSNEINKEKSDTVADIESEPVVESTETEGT
inactive: [1] -0.062 | [2] -0.028 | [3] -0.086 | [4] -0.044 | [5] 0.053 | [6] 0.166 | [7] 0.058 | [8] -0.003 | [9] -0.098 | [10] -0.093

RPA3 (UniProt P35244)
active: [4] 0.371
inactive: [1] 0.044 | [2] 0.086 | [3] -0.021 | [5] 0.102 | [6] -0.005 | [7] 0.1 | [8] -0.007 | [9] -0.164 | [10] -0.071

SEC16A isoform 5 (UniProt O15027)
inactive: [1] 0.006 | [2] -0.072 | [3] -0.14 | [4] 0.055 | [5] 0.071 | [6] 0.154 | [7] 0.071 | [8] -0.007 | [9] 0.191 | [10] -0.022

RPS18 (UniProt P62269)
inactive: [1] -0.032 | [2] 0.08 | [3] 0.122 | [4] 0.049 | [5] -0.083 | [6] 0.023 | [7] -0.093 | [8] 0 | [9] 0.069 | [10] -0.145

RSRC1 (UniProt Q96IZ7)
active: [8] -0.275
inactive: [1] -0.019 | [2] 0.162 | [3] -0.005 | [4] -0.013 | [5] -0.04 | [6] 0.022 | [7] 0.049 | [9] -0.029 | [10] -0.123

SH3GLB2 (UniProt Q9NR46)
Chain of UniProt Q9NR46 (Q9NR46 whole entry, looked up): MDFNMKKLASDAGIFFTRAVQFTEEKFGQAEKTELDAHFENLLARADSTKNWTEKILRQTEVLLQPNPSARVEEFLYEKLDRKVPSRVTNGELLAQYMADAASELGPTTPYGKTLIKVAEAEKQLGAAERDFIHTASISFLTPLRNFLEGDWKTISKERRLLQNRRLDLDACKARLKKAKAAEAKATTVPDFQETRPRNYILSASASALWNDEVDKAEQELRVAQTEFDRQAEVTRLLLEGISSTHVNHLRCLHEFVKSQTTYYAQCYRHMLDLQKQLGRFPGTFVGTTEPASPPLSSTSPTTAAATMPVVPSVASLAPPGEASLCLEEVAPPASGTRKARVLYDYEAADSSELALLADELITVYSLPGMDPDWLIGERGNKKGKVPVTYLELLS
inactive: [1] -0.105 | [2] -0.13 | [3] -0.163 | [4] 0.004 | [5] 0.069 | [6] 0.081 | [7] 0.059 | [8] 0.015 | [9] -0.028 | [10] -0.13

RFC3 (UniProt P40938)
inactive: [1] -0.001 | [2] -0.039 | [3] -0.078 | [4] -0.023 | [5] -0.028 | [6] 0.028 | [7] 0.077 | [8] -0.006 | [9] -0.039 | [10] -0.013

RRAGB (UniProt Q5VZM2)
Chain of UniProt Q5VZM2 (Q5VZM2 whole entry, looked up): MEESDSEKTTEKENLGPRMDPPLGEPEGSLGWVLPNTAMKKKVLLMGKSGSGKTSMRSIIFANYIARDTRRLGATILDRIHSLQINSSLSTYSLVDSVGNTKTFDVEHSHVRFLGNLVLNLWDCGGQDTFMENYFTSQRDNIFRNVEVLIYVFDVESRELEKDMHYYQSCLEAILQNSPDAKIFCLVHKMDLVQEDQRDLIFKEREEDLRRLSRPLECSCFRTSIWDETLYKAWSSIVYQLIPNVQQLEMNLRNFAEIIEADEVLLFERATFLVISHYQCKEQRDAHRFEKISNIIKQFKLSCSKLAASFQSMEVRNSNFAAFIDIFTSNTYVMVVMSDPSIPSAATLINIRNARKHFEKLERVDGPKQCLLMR
active: [3] -0.317
inactive: [1] 0.112 | [2] -0.017 | [4] 0.023 | [5] 0.012 | [6] 0.018 | [7] -0.006 | [8] 0.031 | [9] 0.008 | [10] 0.05

RBM4 (UniProt Q9BWF3)
Chain of UniProt Q9BWF3 (Q9BWF3 whole entry, looked up): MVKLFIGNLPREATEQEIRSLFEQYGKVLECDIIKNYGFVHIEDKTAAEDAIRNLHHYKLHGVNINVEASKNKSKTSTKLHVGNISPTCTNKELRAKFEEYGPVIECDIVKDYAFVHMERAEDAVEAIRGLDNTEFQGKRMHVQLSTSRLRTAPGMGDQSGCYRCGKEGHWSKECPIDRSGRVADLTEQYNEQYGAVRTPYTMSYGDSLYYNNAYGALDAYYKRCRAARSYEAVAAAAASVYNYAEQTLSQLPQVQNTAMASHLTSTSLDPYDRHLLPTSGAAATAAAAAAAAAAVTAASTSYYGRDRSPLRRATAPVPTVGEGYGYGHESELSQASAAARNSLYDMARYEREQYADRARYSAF
inactive: [1] 0.015 | [2] -0.031 | [3] -0.017 | [4] -0.033 | [5] 0.023 | [6] 0.06 | [7] -0.015 | [8] 0.095 | [9] -0.002 | [10] -0.092

SCCPDH (UniProt Q8NBX0)
inactive: [1] -0.113 | [2] -0.056 | [3] 0.045 | [4] -0.024 | [5] -0.071 | [6] 0.062 | [7] 0.199 | [8] -0.004 | [9] 0.123 | [10] 0.33

RAF1 isoform 2 (UniProt P04049)
inactive: [1] -0.208 | [2] -0.012 | [3] 0.086 | [4] -0.017 | [5] -0.033 | [6] 0.069 | [7] -0.037 | [8] -0.033 | [9] -0.13 | [10] -0.133

RBM39 (UniProt Q14498)
inactive: [1] -0.141 | [2] -0.079 | [3] 0.023 | [4] -0.152 | [5] 0.02 | [6] 0.062 | [7] 0.105 | [8] -0.083 | [9] 0.049 | [10] -0.144

SENP6 (UniProt Q9GZR1)
inactive: [1] 0.011 | [2] -0.009 | [3] -0.073 | [4] -0.023 | [5] -0.019 | [6] -0.021 | [7] 0.04 | [8] -0.118 | [9] 0.027 | [10] -0.049

RABGGTA (UniProt Q92696)
Chain of UniProt Q92696 (Q92696 whole entry, looked up): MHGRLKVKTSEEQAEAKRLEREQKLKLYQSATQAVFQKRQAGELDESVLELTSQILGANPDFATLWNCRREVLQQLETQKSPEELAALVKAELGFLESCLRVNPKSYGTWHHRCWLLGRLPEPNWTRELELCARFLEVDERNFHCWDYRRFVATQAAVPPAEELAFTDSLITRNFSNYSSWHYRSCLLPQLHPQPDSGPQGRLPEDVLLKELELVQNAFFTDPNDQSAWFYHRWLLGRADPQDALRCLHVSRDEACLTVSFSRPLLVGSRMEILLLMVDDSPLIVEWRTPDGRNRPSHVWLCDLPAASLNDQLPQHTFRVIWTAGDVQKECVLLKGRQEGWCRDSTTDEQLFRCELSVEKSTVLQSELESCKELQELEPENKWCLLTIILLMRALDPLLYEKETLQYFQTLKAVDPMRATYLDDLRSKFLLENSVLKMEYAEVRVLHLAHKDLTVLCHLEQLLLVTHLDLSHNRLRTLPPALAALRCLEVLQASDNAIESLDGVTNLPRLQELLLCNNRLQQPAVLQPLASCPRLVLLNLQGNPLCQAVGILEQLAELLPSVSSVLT
active: [3] -0.257
inactive: [1] 0.034 | [2] -0.008 | [4] 0.051 | [5] -0.05 | [6] 0.005 | [7] 0.038 | [8] 0.008 | [9] 0.003 | [10] 0.027

RPS6KA3 (UniProt P51812)
inactive: [1] -0.076 | [2] -0.177 | [3] -0.203 | [4] -0.029 | [5] 0.044 | [6] 0.048 | [7] 0.079 | [8] -0.038 | [9] -0.046 | [10] -0.241

RSPRY1 (UniProt Q96DX4)
inactive: [1] -0.054 | [2] 0.051 | [3] -0.104 | [4] 0.061 | [5] -0.016 | [6] -0.02 | [7] -0.075 | [8] 0.028 | [9] -0.072 | [10] -0.008

RPS12 (UniProt P25398)
inactive: [1] 0.006 | [2] 0.073 | [3] 0.134 | [4] 0.068 | [5] -0.032 | [6] -0.002 | [7] 0.009 | [8] -0.042 | [9] 0.076 | [10] -0.113

RPS6KA2 isoform 2 (UniProt Q15349)
inactive: [1] -0.129 | [2] -0.256 | [3] -0.269 | [4] -0.035 | [5] 0.067 | [6] 0.122 | [7] 0.106 | [8] -0.044 | [9] -0.056 | [10] -0.295

SETMAR (UniProt Q53H47)
active: [7] -0.629
inactive: [1] 0.11 | [2] -0.024 | [3] 0.05 | [4] -0.078 | [5] -0.032 | [6] 0.004 | [8] -0.064 | [9] -0.105 | [10] -0.255

SIDT2 isoform 2 (UniProt Q8NBJ9)
inactive: [1] 0.057 | [2] -0.01 | [3] -0.086 | [4] 0.297 | [5] -0.064 | [6] -0.107 | [7] 0.002 | [8] -0.067 | [9] 0.029 | [10] 0.108

RDH13 (UniProt Q8NBN7)
inactive: [1] -0.038 | [2] -0.049 | [3] -0.064 | [4] -0.055 | [5] -0.032 | [6] 0.002 | [7] 0.029 | [8] -0.013 | [9] -0.029 | [10] -0.02
